# Out of some 71,000 compounds screened, about 180 (0.25%) were called active. The sample as a whole holds a higher share of actives than the screen did. Values without a mark were called inactive. Calls follow the shape of the dose curve; as a rule, active = well fitted curve in the direction sought with a large enough effect; inconclusive = small, poorly fitted or top-dose-only effect; inactive = flat fitted curve, though single readings scatter.
# System: DNA polymerase III holoenzyme (E. coli)
# Assay: qHTS Assay for Inhibitors of DNA Polymerase III Holoenzyme System
# Conditions: reconstituted DNA polymerase III holoenzyme replication, biochemical; series mostly up to 57.1 µM; activity change, negative = inhibition: at the top concentration
# Procedure: NIH Molecular Libraries Screening Centers Network [MLSCN]
# NIH Chemical Genomics Center [NCGC]
# Assay Provider: Charles McHenry, University of Colorado
# E. coli DNA polymerase III holoenzyme complex was assayed for DNA production by fluorescent detection of the double-stranded DNA product with PicoGreen dye. The holoenzyme complex was reconstituted from the following purified protein components: DNA Polymerase III, beta subunit processivity factor, SSB single-stranded DNA binding protein, and Primase. Single-stranded, circular M13Gori was used as a substrate with dNTPs and NTPs also supplied to the substrate reagent. Compounds from the NCGC collection were incubated with the holoenzyme mixture for 15 min at room temperature to allow binding to occur, and then the reaction was started by the addition of substrate. After 30 min incubation at room temperature, PicoGreen solution containing EDTA was added to stop the reaction and to visualize the double-stranded DNA produced. Reaction progress was measured in a ViewLux CCD imager in fluorescence intensity mode by using 480 nm excitation and 540 nm emission filter set.
# NCGC Assay Protocol Summary:
# Buffer. 50 mM Hepes-KOH, pH 7.5, 5 % Glycerol, 0.02% NP40, 30 mM potassium;
# glutamate, 1.5 mM Magnesium Acetate, 16 uM TCEP.
# Buffer in columns 3 and 4 as negative control (no enzyme).
# Substrate solution: 5 uM each dATP, dGTP, dCTP and TTP, 50 uM each GTP, CTP, UTP and 200 uM ATP, 1.4 nM M13gori (final concentrations).
# Enzyme: 154 nM SSB, 2 nM Primase, 1 nM Beta, 0.35 nM Pol III (final concentrations).
# PicoGreen/EDTA: 10 mM Tris-HCl, 10 mM EDTA, 5 uM PicoGreen (final concentrations).
# Control titration: ChemBridge 5805060 (from 10 mM, then 1:2, in duplicate) was pin-transferred to upper half of column 2.
# Three uL of holoenzyme mixture were dispensed to 1536-well Greiner black solid bottom plates. Compounds and controls (23 nL) were transferred via Kalypsys PinTool. The plates were incubated for 15 min at room temperature, and then 1 uL of substrate solution was added to start the reaction. After room temperature incubation for 35 minutes, 1 uL of PicoGreen solution was added to each well and the plates were read 480 nm excitation and 540 nm emission using ViewLux (Perkin-Elmer) High-throughput CCD imager and fluorescence protocol settings.
# Keywords: NIH Roadmap, MLSCN, MLI, MLSMR, qHTS, NCGC, DNA Polymerase III, DNAPol3, DNAPoly3, DNA replication targets
# % is scaled to controls: 0 for no effect and ±100 for the full control effect; potency is read from the fitted curve at half-maximal effect.
Compound,"activity change, negative = inhibition",Potency
CC[C@]1([C@H]2O[C@@H]([C@@H]3O[C@](O)(CO)[C@@H](C)C[C@H]3C)C[C@H]2C)CC[C@@H]([C@]2(C)CC[C@@]3(C[C@@H](O)[C@@H](C)[C@@H]([C@H](C)[C@H](OC)[C@H](C)C(=O)O)O3)O2)O1,-3.8% [at 25.6 µM],
COc1ccc(C[C@H](N)C(=O)N[C@@H]2[C@H](O)[C@H](n3cnc4c(N(C)C)ncnc43)O[C@@H]2CO)cc1,-1.2% [at 25.6 µM],
COc1ccc(OC)c(CN2C(=O)CCC2(C)C(=O)NC2CCCCCC2)c1 (stereo not drawn),-4.8%,
CC(C)NC[C@H](O)c1ccc2ccccc2c1,inactive,
Cc1c(-c2nn(C)c(=O)c3ccccc23)oc2ccc(F)cc2c1=O,-0.7%,
O=C(O)c1ccc(C(=O)c2ccccc2C(=O)O)cc1C(=O)O,,3.98 µM (active)
COc1ccc(C(=O)OCC(=O)c2ccc(C)c(S(=O)(=O)N3CCOCC3)c2)cc1OC,-0.2%,
COc1cc(=O)[nH]c(=O)n1C(=O)Cc1ccccc1,-6%,
O=C(NCCCN1CCCCCC1)c1ccc(N2CCCC2=O)cc1,-2.7%,
OCCN1CCN(CC/C=C2\c3ccccc3Sc3ccc(C(F)(F)F)cc32)CC1,inactive,
CCCCSc1nc2c(c(=O)n1CC)SC(C)C2 (stereo not drawn),-8.4%,
O=c1cc(-c2ccc(O)c(O)c2)oc2cccc(O)c12,-19.4%,
COc1cccc2cc(C(C)N(CCCN3CCOCC3)C(=O)Nc3ccc(Cl)cc3)oc12 (stereo not drawn),-0.7%,
O=C(Nc1c2c(nn1-c1ccc(F)cc1)CS(=O)C2)C12CC3CC(CC(C3)C1)C2 (stereo not drawn),-4%,
O=C(Cn1nnc(-c2ccc3c(c2)OCO3)n1)NCc1ccco1,-4%,
C[N+]1(CCN=C=NC2CCCCC2)CCOCC1,-1.6% [at 11.4 µM],
O=C(O)c1c(Br)c(Br)c(Br)c(Br)c1C1c2ccc(O)cc2Oc2cc(O)ccc21,,0.0251 µM (active)
N#C/C(=C\c1ccc(O)c(O)c1)C(N)=O,-1.7%,
COc1ccc(-n2ncc3c(N4CCCc5ccccc54)ncnc32)cc1,0.2%,
O=C(Nc1ccn(Cc2ccc(F)cc2)n1)c1ccncc1,2.3%,
Cn1c(SCC(=O)Nc2cccc(NC(=O)c3cccs3)c2)nnc1-c1ccncc1,-8.6%,
O=C1c2ccccc2C(=O)N1CCCSc1ccccc1,-7.1% [at 11.4 µM],
Cc1cc(=O)oc(C)c1C(=O)NCc1ccc(F)cc1,-6.9%,
O=C(CN1CCOc2ccccc21)N1CCC(Cc2ccccc2)CC1,0.5%,
C[C@@H](C(=O)Nc1ccc2ccccc2c1)[C@@H]1C[C@@]1(C)[C@@H](NC(=O)c1cccnc1)c1ccccc1,2.5%,

Compound,"activity change, negative = inhibition",Potency
Cc1cccn2c(=O)c3cc(C(=O)NCc4ccccn4)n(C)c3nc12,-3.4%,
CC(=O)NC(C)c1nc2ccccc2n1Cc1ccccc1F (stereo not drawn),-0.1%,
CS(=O)(=O)N1CCC2(CC1)CN(c1ccncc1)C2,-4.4%,
O=C(NCCCCO)C(F)(F)C(F)(F)C(F)(F)C(=O)NCCCCO,-1.7%,
COC(=O)[C@@]1(Cc2ccc(F)cc2)[C@H]2c3cc(C(=O)N4CCCC4)n(C[C@H](O)CO)c3C[C@H]2CN1C(=O)c1ccccc1,0.9%,
O=C(c1cc(C(F)(F)F)cc(C(F)(F)F)c1)N1CCC2(CC1)CN(c1ccncc1)C2,-0.9%,
COC(=O)C1(Cc2ccccc2)C=C2C(=C(C)C(=O)C2C)CN1 (stereo not drawn),-5.5%,
CC(=O)N=c1ncn(CC(COC(C)=O)OC(C)=O)c2nc[nH]c12 (stereo not drawn),-5.5%,
O=C(c1cc(C(F)(F)F)cc(C(F)(F)F)c1)N1CCC[C@@]2(CCN(c3ccccn3)C2)C1,-5.9%,
Cc1cc(C)cc(N(CC(=O)Nc2c(C)n(C)n(-c3ccccc3)c2=O)S(C)(=O)=O)c1,2.7% [at 11.4 µM],
CCN(CC(=O)NCc1cccs1)c1nnnn1-c1ccccc1,-8.3%,
COc1ccc(C(=O)N2CCC3(CC2)CCN(c2ccccn2)CC3)cc1,-5.7%,
CN(C)C(=O)c1ccc(-c2cncnc2NC2CCNCC2)cc1,-0.4%,
Cn1c(C(=O)NCCc2ccsc2)cc2c(=O)n(C)c3ccccc3c21,-10%,
CCN(CC)CCNC(=O)Cn1cnc2sc(C)c(S(=O)(=O)N3CCOCC3)c2c1=O,7.1%,
CCCC[C@@H]1C[C@H]1C(NC(=O)c1ccco1)c1ccc(C(=O)OC)cc1 (stereo partly drawn),-5.4%,
C[N+](C)(CCCCCC[N+](C)(C)CCCN1C(=O)c2cccc3cccc(c23)C1=O)CCCN1C(=O)c2cccc3cccc(c23)C1=O,,15.8 µM (active)
O=C(Nc1cccc(F)c1)N1CC2(CCN(C(=O)c3cnccn3)CC2)C1,-9%,
c1ccc(Cc2nn3c(Cn4cnc5ccccc54)nnc3s2)cc1,-6.2%,
N#C/C=C1\Sc2ccccc2C(=O)N1CC(=O)N1CCN(S(=O)(=O)c2ccccc2)CC1,8.5%,
CN(C)c1ncc2nc(-c3ccc(F)cc3)c(=O)n(Cc3ccc(F)cc3)c2n1,-10.5%,
Cc1c(C)c2c(c(C)c1O)CC[C@@](C)(CN1CCN(c3cc(N4CCCC4)nc(N4CCCC4)n3)CC1)O2,6.2%,
c1ccc2cc3[nH]c(CN4CCCCC4)nc3cc2c1,-7.3%,
O=C(O)CC(C(=O)O)C(CC(=O)O)C(=O)O (stereo not drawn),-4%,
COC(=O)[C@@]1(Cc2ccc(F)cc2)[C@H]2c3cc(C(=O)N(C)C)n(CCc4c[nH]c5ccc(OC)cc45)c3C[C@H]2CN1C(=O)c1ccccc1,-11%,

Compound,"activity change, negative = inhibition",Potency
Cc1cc(C)cc(NC(=O)C2CCN(c3nc(C)cc(C)n3)CC2)c1,-1.5%,
Cc1[nH]c(N)nc(=S)c1CCCNc1ccccc1,-9.5% [at 11.4 µM],
CC(=O)Oc1cccc(N2C(=O)C3CC=C(Cl)CC3C2=O)c1 (stereo not drawn),-1.3%,
CCOC(=O)C1Cn2c(nc3c(c2=O)C(C)(CC)Cc2ccccc2-3)S1 (stereo not drawn),2.7%,
COc1ccc(-c2nnc(SCC(=O)NC3CCCCC3)o2)cc1OC,-1.4%,
COc1ccc2nc(N3CCCC(O)C3)c(C#N)cc2c1 (stereo not drawn),-8.3%,
CN(C)CCCNC(=O)c1ccc2[nH]c3ccccc3c2c1,-5.1%,
O=S(=O)(c1cccc(S(=O)(=O)N2CCC(n3nnc4ccccc43)CC2)c1)N1CCCCC1,-5.3%,
O=C(Nc1c(-c2ccccc2)nc2c(Br)cc(Br)cn12)c1ccco1,-2%,
CC(=O)N1[C@H](C)C=C[C@]1(Cc1ccccc1)C(=O)NCc1ccccn1,10.3%,
CC(Cc1ccccc1)C(=O)N(C)Cc1ccccc1 (stereo not drawn),6.7%,
CN(C)CCCn1c2ccccc2c2cnccc21,-9.9% [at 11.4 µM],
O=C(NCc1cccnc1)c1cn(-c2ccccc2)nc1-c1cccs1,-0.6%,
C[C@@H]1O[C@@H](O[C@@H]2[C@@H](O)[C@H](OCCc3ccc(O)c(O)c3)O[C@H](CO[C@@H]3O[C@H](CO)[C@@H](O)[C@H](O)[C@H]3O)[C@H]2OC(=O)/C=C/c2ccc(O)c(O)c2)[C@H](O)[C@H](O)[C@H]1O,4.8%,
Cc1ccnc(N)c1,-0.2%,
CC1CCN(c2oc(-c3ccccc3F)nc2C#N)CC1,-5.5%,
CC(C)c1nnc(NC(=O)C2CCCN2S(=O)(=O)c2ccc(Cl)cc2)s1 (stereo not drawn),-2.6%,
O=S(=O)(Nc1nccs1)c1ccc2c(c1)OCCO2,7.6%,
CC(=O)OCC(COC(C)=O)OC(C)=O,6%,
Cc1cc(NC(=O)COc2ccc(Cl)cc2Cl)n(CCC#N)n1,-3.1%,
CCOc1cc(-c2nc3cc(C)ccn3c2NCC2CCCO2)ccc1O (stereo not drawn),-6.1%,
O=S(=O)(/C=C/c1ccccc1)NCCc1ccccn1,-1%,
Cc1ccccc1C(=O)NCCN=C1NS(=O)(=O)c2ccccc21,2.9%,
c1cncc(-c2nc(N3CCNCC3)c3ccccc3n2)c1,-8.1%,
CS(=O)(=O)Nc1cccc(-c2cncnc2Nc2ccccc2)c1,-2%,

Compound,"activity change, negative = inhibition",Potency
CCN1C(=O)/C(=C2\SC(N3CCCCC3)=NC2=O)c2ccccc21,0.9%,
O=C(c1ccncc1)N1CCC2(CCN(Cc3cc(C(F)(F)F)cc(C(F)(F)F)c3)CC2)CC1,-6.3%,
O=C(NCc1ccccn1)c1cc2ccccc2oc1=O,-6.4%,
CCCCCCN(C(=O)CCCCCN1C(=O)NC(c2ccc(C(F)(F)F)cc2)C(C(=O)OCc2ccccc2)=C1C)C(C(=O)NCCCC)c1ccc(OCC(=O)OC)c(C(=O)OC)c1 (stereo not drawn),-2.4%,
CCCOC(=O)Cc1c(O)c2ccccc2[nH]c1=O,2.4%,
CC1=C2C(=O)OC(c3ccoc3)C2(C)CCC1 (stereo not drawn),-5%,
CCOC(=O)c1c(C2CC2)csc1NC(=O)CSCc1c(C)noc1C,-5.2%,
CC(C)NC(=O)N1CCCC2(CCN(C(=O)c3cccn3C)CC2)C1,8.1%,
COc1ccc(C)c(Cn2c(-c3nonc3N)nc3ccccc32)c1,3.6%,
N#CC1=C(N)Oc2cc(O)ccc2C1C1CCCCC1 (stereo not drawn),-6.4%,
O=C(Nc1ccon1)c1cccc(Cl)c1,-2.9%,
CCOC(=O)c1sc(N(Cc2ccccc2)C(=O)CN2C(=O)CN(C)C2=O)nc1C,5.4%,
CCN(CC)S(=O)(=O)c1ccc(NC(=O)CN(c2cccc(F)c2)S(C)(=O)=O)cc1,-3.6%,
Nc1nonc1C(=O)NCCc1ccccc1,-6.7%,
CC(C)c1cc(CN(C)C)c(O)c(C(C)(C)C)c1,-6.4% [at 11.4 µM],
OCCNCCCCOc1ccccc1F,-4.9% [at 11.4 µM],
Cc1nc2cnc(N3CCN(C)CC3)nc2n(C[C@H]2CCCO2)c1=O,-13.3%,
CN1CCCC(OC(=O)COc2ccc(Br)cc2)C1 (stereo not drawn),-3.3%,
CC1COC2C(O1)N(S(C)(=O)=O)CCN2S(C)(=O)=O (stereo not drawn),-5.1%,
CC(C)Cc1ccc(S(=O)(=O)N2CCN(C(=O)c3ccco3)CC2)cc1,0.3%,
O=c1cc(-c2ccccc2)[nH]c2nc(Cl)ccc12,-6.8%,
N#Cc1ccc(CN2CCCC3(CCN(C(=O)c4ccco4)CC3)C2)cc1,22.9%,
COc1ccc(OC)c(NC(=O)CSc2nc(N)c(-c3ccccc3)c(=O)[nH]2)c1,-5.9%,

# From PubChem BioAssay AID603 (National Center for Advancing Translational Sciences (NCATS), 2007)
